Assay outcomes: PubChem BioAssay, National Center for Advancing Translational Sciences (NCATS)
A selection: hits, their analogues and other compounds. The true share with any hit is near 5.4%.
Vaccinia mCherry = vaccinia inhibition (mCherry reporter); Vaccinia virus mCherry reporter infection, fluorescence; Potency, µM (series often up to 36.5 µM), without a hit: at the highest dose activity change, negative = inhibition, most hits filed as inhibitors; actives 0.63% (n = 310,000); AID 720579; calls by dose curve; tested in A549 cells; also: nearly all actives have a fitted effect of over 35% in size
Marburg entry inh = Marburg virus entry inhibition; Marburg virus pseudotyped entry inhibition, cell reporter; Potency, µM (doses to about 37.8 µM), for inactives: top-dose activity change, negative = inhibition, usual class: inhibitors; actives 1.8% (n = 300,000); calls by dose curve; tested in HEK293 cells
FMDV antiviral = blocks foot and mouth disease virus; FMDV antiviral cell-based qHTS; Potency, µM (series often up to 57.9 µM), for inactives: at the top dose activity change, negative = inhibition, usual class: inhibitors; actives 1.2% (n = 410,000); AID 1159524; calls by dose curve; tested in HEK293T cells; also: read-out not given here; nearly all actives have a fitted effect of over 45% in size
Lassa entry inh = inhibitors of Lassa virus binding or cell entry | AID 540256 | actives 1.2% (n = 300,000) | Lassa virus pseudotype entry inhibition, cell reporter | Potency, µM (titrated, usually from 37.9 µM), without a hit: at the highest dose activity change, negative = inhibition, actives largely listed as inhibitors; calls by dose curve; tested in HEK293 cells; also: nearly all actives have a fitted effect of over 50% in size
Sm TGR block = inhibitors of Schistosoma mansoni thioredoxin glutathione reductase; Q962Y6; purified TGR, DTNB reduction, TNB absorbance 405 nm; Potency, µM (series often up to 114 µM), inactives show top-dose activity change, negative = inhibition, actives largely listed as inhibitors; actives 3% (n = 360,000); AID 485364; active = well fitted inhibition curve with a large enough effect; inconclusive = small, poorly fitted or top-dose-only effect; inactive = no such curve, though single readings can be large or run the other way; also: nearly all actives have a fitted effect of over 60% in size
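TGR 20 nM + NADPH 100 uM (dispensed conc.), cpd preinc 15 min RT; start with NADPH (500 uM addition) then DTNB (15 mM addition). Kinetic TNB absorbance, 405 nm filter. Four-parameter Hill fit across titration.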
Vaccinia Venus = inhibitors of vaccinia virus (Venus reporter); actives 0.46% (n = 330,000); AID 720580; Vaccinia virus Venus reporter expression, fluorescence; Potency, µM (series often up to 36.5 µM), for the others: at the highest dose activity change, negative = inhibition, actives largely listed as inhibitors; calls by dose curve; tested in A549 cells; also: nearly all actives have a fitted effect of over 30% in size
* = called active by the depositor; i = inactive; ? = inconclusive; / = no result given; [ ] = dose if it differs, or a comment. % is scaled to controls: 0 for no effect and ±100 for the full control effect; potency is read from the fitted curve at half-maximal effect.

SMILES	Vaccinia mCherry	Marburg entry inh	FMDV antiviral	Lassa entry inh	Sm TGR block	Vaccinia Venus
COc1ccc(-c2nc(CSCC(=O)N3CCN(c4ccccc4F)CC3)c(C)o2)cc1	?	?	31.6µM*	-28.0%[46.1 µM]	0.7%	?
COc1ccc(NC(=O)CSc2n[nH]c(-c3ccccn3)n2)cc1	?	?	4.1%	/	8.8%	?
CSc1nc(N(C)CCO)c2sc3nc(-c4ccco4)c4c(c3c2n1)CCC4	/	6.6%	-6.3%	13.8%	1.41µM*	/
Cc1[nH]c2c(C)cccc2c1CCNC(=O)c1cc2ccccc2oc1=O	-6.7%	-2.8%[46.1 µM]	-27.2%	19.5%[46.1 µM]	9.9%	-7.5%
OCCC1CN(CC(c2ccccc2)c2ccccc2)CCN1C1CCCC1 (stereo unspecified)	-20.1%	13µM*	-17.1%	?	-11.9%	-16.1%
COc1cc2c(C#CCCCO)c(-c3ccc(C#N)cc3)oc(=O)c2cc1OC	-2.0%	/	-12.0%	/	31.6µM*	-8.0%
COc1cccc(NC(=O)c2nc(SC)ncc2Cl)c1	-9.4%	24.0%[46.1 µM]	-3.1%	-0.4%[46.1 µM]	3.8%	-6.6%
CCC1Oc2ccccc2N(CC(=O)NCc2ccccc2)C1=O (stereo unspecified)	-7.0%	/	32.9%	?	1.9%	-9.2%
CCc1ccc(-n2nc3ccc(NC(=O)c4ccc(C#N)cc4F)cc3n2)cc1	5.7%	13.4%[46.1 µM]	-3.2%	-3.9%[46.1 µM]	8.9%	-4.9%
CCOc1ccc(CCN2C(=S)N([C@@H](CC(C)C)CN3CCCC3CN3C(=S)NC[C@@H]3Cc3ccc(O)cc3)C[C@@H]2Cc2ccc(O)cc2)cc1 (stereo partly specified)	?	/	?	/	/	10µM*
CCc1cccc(C)c1NC(=O)CN1C(=O)C2(SCC(=O)N2c2cc(C)cc(C)c2)c2ccccc21 (stereo unspecified)	-8.7%	/	0.0%	?	-1.9%	-12.8%
COc1ccc(/C=C2\SC(=O)N(CCCC(=O)Nc3ccc(C(=O)O)cc3)C2=O)cc1	-29.2%	/	3.98µM*	/	/	-15.2%
CCCCc1c(-c2cccc(Cl)c2)ncn1CCc1ccccc1OC	-14.5%	/	22.4µM*	/	/	-14.3%
Cc1ccc(C(C)C)c(OCCCN2C(=O)NC(C)(C)C2=O)c1	/	?	-24.4%	11.6µM*	-34.1%	/
CCOc1ccc(-c2nonc2NC(=O)c2ccccc2C)cc1	-11.3%	1.7%[46.1 µM]	-16.5%	2.4%[46.1 µM]	2.3%	-6.7%
O=C(c1ccccc1)N1N=C(c2ccco2)CC1c1cccs1 (stereo unspecified)	-18.7%	-11.4%[46.1 µM]	1.1%	?	35.5µM*	2.5%
O=C(CNC(=O)c1ccco1)OCC(=O)c1ccc(Cl)cc1Cl	-28.9%	-18.8%[46.1 µM]	-7.7%	3.4%	2.4%[57.1 µM]	-0.3%
Cc1nc(S[C@@H]2C=CS(=O)(=O)C2)n[nH]1	/	0.1%	/	/	/	/
Cn1nccc1C(=O)NCC1CCC2(CCN(Cc3ccc(-c4ccc(Cl)cc4)o3)CC2)O1 (stereo unspecified)	-26.0%	/	?	/	/	-24.4%
Cc1ccc(S(=O)(=O)Nc2cccc(-c3ccc(N4CCCC4)nn3)c2)c(C)c1	-18.9%	/	16.4%	-19.6%[46.1 µM]	1.4%	-15.8%
CN(C(=S)NC(=O)c1ccc(Cl)cc1)C1CCCCC1	-12.7%	14.2%[46.1 µM]	7.2%	-1.4%[46.1 µM]	79.4µM*	-15.6%
CCCc1cc(=O)oc2c3c(cc(OCC(=O)N[C@@H](C)C(=O)O)c12)OC(C)(C)CC3	-3.6%	-8.2%	-7.9%	7.2%	0.0%	-3.2%
Cc1c(C(=O)N2CC[C@@H]3CCCC[C@H]3C2)sc2ncnc(NCCc3ccccn3)c12	-5.5%	/	-18.6%	/	/	5.2%
Cn1nnnc1SCCCNCc1ccccc1OCc1ccc(F)cc1	-10.6%	?	-8.4%	-3.8%[46.1 µM]	-3.6%	-14.4%
CCOC(=O)c1c(CCl)nc2ccccc2c1-c1ccccc1	-29.5%	?	?	10.8%[46.1 µM]	25.1µM*	0.3%
SMILES	Vaccinia mCherry	Marburg entry inh	FMDV antiviral	Lassa entry inh	Sm TGR block	Vaccinia Venus
Cc1nc(NC(=O)COC(=O)[C@@H](NC(=O)c2ccco2)C(C)C)c(Cl)cc1Cl	/	/	-12.4%	/	/	/
CCOc1ccc(C2C(C(=O)c3ccc(C)o3)=C(O)C(=O)N2CCCN(CC)CC)cc1 (stereo unspecified)	/	/	-9.4%	/	35.5µM*	/
CCCC(=O)NC(c1ccco1)c1cc([N+](=O)[O-])c2cccnc2c1O (stereo unspecified)	-10.6%	?	-29.7%	?	28.2µM*	-4.7%
COc1cc2nc(CN3CC=C(c4ccccc4)CC3)[nH]c(=O)c2cc1OC	5.62µM*	15.9%[46.1 µM]	-11.2%	?	/	?
CNC(=O)CSc1nnc(-c2ccco2)n1-c1ccccc1OC	/	2.2%	0.9%	-1.9%	79.4µM*	/
Cc1ccc(CNC(=O)C(=O)NCC2OCCN2S(=O)(=O)c2ccc(C)cc2)cc1 (stereo unspecified)	-6.7%	-28.5%	-26.9%	?	-2.1%	-29.9%
Cc1ccc(Cl)cc1-n1ncc2c(N3CCCCCC3)ncnc21	?	/	20µM*	?	-4.1%	-19.7%
Cc1cc(NC(=O)OC2CCCCC2)ccc1[N+](=O)[O-]	-21.2%	10µM*	30.3%	?	6.0%	7.9%
FC(F)(F)c1nnc(-c2ccccc2)nc1Sc1ccccc1	-4.8%	?	?	2.5%	?	-4.9%
COc1cc(O)c2c(=O)c(-c3ccc(O[C@@H]4O[C@H](CO)[C@@H](O)[C@H](O)[C@H]4O)cc3)coc2c1	?	10µM*	30.7%	?	?	-23.1%
COc1cccc(CN(C)C(=O)c2cc(COc3ccc4ncccc4c3)on2)c1	-10.0%	-22.5%[46.1 µM]	11.2µM*	?	-29.1%	-8.2%
O=C(c1ccc(Cl)c(S(=O)(=O)N2CCCC2)c1)N1CCN(c2ccccc2F)CC1	i	-15.6%[46.1 µM]	-2.8%	?	-2.0%	-18.0%
CCOC(=O)N1CCN(CC(=O)c2ccc3c(c2)CCN3C(C)=O)CC1	i	/	-18.0%	/	20µM*	-5.0%
CCOc1ccc(/C=C/c2nc(C#N)c(N3CCCCC3)o2)cc1	-29.0%	12.3%[46.1 µM]	-14.9%	1.3%[46.1 µM]	5.1%	-23.0%
Cc1ccc(-c2nc(C)sc2CC(=O)NCc2ccco2)cc1	-17.4%	-3.2%	-4.5%	-6.6%	22.4µM*	0.9%
CC(C)(C)C(=O)OCc1cc(=O)n2nc(C3CC3)sc2n1	-10.1%	/	14.7%	4.2%[46.1 µM]	-10.1%	-5.9%
FC(F)(F)c1nnc(-c2ccccc2)nc1Sc1ccc(Cl)cc1	/	14.6µM*	-20.4%	?	?	/
O=C(CCc1ccc(S(=O)(=O)NC2CCCCC2)cc1)Nc1ccccc1	i	-8.3%	14.6%	5.5%	12.1%	-9.4%
